Test systems include NCI-H23 lung; NCI-H226 lung; NCI-H322M lung; HOP-62 NSCLC; NCI-H460 lung; HOP-92 NSCLC; NCI-H522 lung; A549/ATCC NSCLC; 786-0 renal; COLO 205 colon; DU-145 prostate; K-562 leukemia; MALME-3M melanoma; MDA-MB-231 breast; RXF 393 renal; SF-268 CNS; SF-295 CNS; SF-539 CNS; UACC-257 melanoma; M14 melanoma.
Common to all, as to experiment: NCI-60 one-dose screen, 48 h (100 = growth as untreated, 0 = no growth, -100 = all killed)
Common to all, as to conditions: 10 µM unless noted

Results on eight molecules are retold here after PubChem BioAssay (NCI).

SMILES strings stand for the structures. Compounds without any hit were thinned out: in the full panel of roughly 83,000, 20% have a hit.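 The test compound was applied at a single concentration to cells in 96-well plates for 48 hours, and percent growth was recorded.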 A number with no mark means an inactive call. Active and inactive are the calls of the source. The calls were made as follows: active = growth percent below 10; inactive = the rest.

For `COc1ccc(-c2cc(C(=O)OCc3ccc(Br)cc3)nn2-c2ccc(S(C)(=O)=O)cc2)cc1OC`, the growth in the experiment with NCI-H23 lung is 93.6%; in the experiment with NCI-H226 lung, 82%; with NCI-H322M lung it was 90.9%; in the experiment on HOP-62 NSCLC, 75.9%; in the experiment with NCI-H460 lung it was 91.1%; with HOP-92 NSCLC, 69.5%. Moreover, the growth in the experiment on NCI-H522 lung is 52.8%; in the experiment on A549/ATCC NSCLC, 78.6%; in the experiment on 786-0 renal, 75%; in the experiment with COLO 205 colon, 110%; in the experiment with DU-145 prostate it was 86.4%; with K-562 leukemia, 79.9%. The growth with MALME-3M melanoma was 106%; in the experiment with MDA-MB-231 breast, 70.5%; with RXF 393 renal it was 62%; with SF-268 CNS, 66.5%; in the experiment with SF-295 CNS, 81.4%; in the experiment with SF-539 CNS, 72.4%. The growth in the experiment with UACC-257 melanoma was 106%; in the experiment on M14 melanoma, 114%.

Take `Cc1ccc(C2CC(c3ccc(NC(=O)Nc4ccccc4)cc3)=NN2c2ccc(S(N)(=O)=O)cc2)cc1` (stereo not given): the growth was -95.8% (active) in the experiment on NCI-H23 lung; -80.4% (active) in the experiment on NCI-H226 lung; -96.5% (active) with NCI-H322M lung; -72.9% (active) with HOP-62 NSCLC; -86.1% (active) in the experiment on NCI-H460 lung; -81.3% (active) with HOP-92 NSCLC. The growth was -84% (active) in the experiment with NCI-H522 lung; -61.4% (active) in the experiment on A549/ATCC NSCLC; -87.9% (active) with 786-0 renal; -66.3% (active) in the experiment with COLO 205 colon; -76.2% (active) in the experiment on DU-145 prostate; 6.16% (active) with K-562 leukemia. Moreover, the growth with MALME-3M melanoma is -96.5% (active); with MDA-MB-231 breast, -90.8% (active); in the experiment on RXF 393 renal, -91.3% (active); in the experiment with SF-268 CNS it was -74.5% (active); in the experiment on SF-295 CNS it was -71.2% (active); in the experiment with SF-539 CNS it was -99.3% (active). Moreover, the growth is -71.6% (active) in the experiment with UACC-257 melanoma and -73.2% (active) in the experiment with M14 melanoma.

On to `COc1cc2cc(C(=O)N3C[C@@H](CCl)c4c3cc(OC(=O)N(CCC(=O)N3CCN(C)CC3)[C@H]3CCSSC3)c3ccccc43)[nH]c2c(OC)c1OC`, for which the growth with NCI-H23 lung is -87% (active); with NCI-H226 lung, -15.3% (active); in the experiment on NCI-H322M lung it was -23% (active); in the experiment on HOP-62 NSCLC, -17.8% (active); with NCI-H460 lung it was -72.6% (active); in the experiment with HOP-92 NSCLC, -7.53% (active). Moreover, the growth in the experiment on NCI-H522 lung is -80.5% (active); with A549/ATCC NSCLC it was -37.3% (active); in the experiment with 786-0 renal it was -79.8% (active); in the experiment on COLO 205 colon, -65.7% (active); with DU-145 prostate, -10.5% (active); with K-562 leukemia it was -8.96% (active). For the same molecule, the growth was -96.7% (active) with MALME-3M melanoma; -74.8% (active) in the experiment with MDA-MB-231 breast; -94.5% (active) with RXF 393 renal; -10.3% (active) in the experiment on SF-268 CNS; -65.9% (active) in the experiment with SF-295 CNS; -80.3% (active) in the experiment on SF-539 CNS. For the same molecule, the results for the growth in the experiment with UACC-257 melanoma and in the experiment on M14 melanoma were -61.9% (active) and -77.2% (active), respectively.

On to `Cc1nc(Nc2ccccn2)sc1C1=NNC(c2ccccc2F)C1` (stereo not given), for which the growth is 67.6% in the experiment with NCI-H23 lung; 78.9% in the experiment on NCI-H226 lung; 89.1% in the experiment with NCI-H322M lung; 70.6% with HOP-62 NSCLC; 28% in the experiment with NCI-H460 lung; 62.4% with HOP-92 NSCLC. Further, the growth was -18.9% (active) in the experiment on NCI-H522 lung; 59.2% with A549/ATCC NSCLC; 57.6% with 786-0 renal; 86% in the experiment with COLO 205 colon; 67.4% in the experiment with DU-145 prostate; 15.1% in the experiment on K-562 leukemia. Moreover, the growth is 63.8% in the experiment on MALME-3M melanoma; 47.5% in the experiment on MDA-MB-231 breast; 87.5% in the experiment with RXF 393 renal; 78.2% in the experiment on SF-268 CNS; 39.6% in the experiment on SF-295 CNS; 32.4% in the experiment on SF-539 CNS. Also, the growth in the experiment on UACC-257 melanoma is 83.2%; in the experiment on M14 melanoma, 52.6%.

Take `Cc1ccc(C(C)C)cc1Oc1cccc(-c2c(-c3ccc(C(F)(F)F)cc3)ncn2C2CCNCC2)n1`: the growth in the experiment with NCI-H23 lung was -89% (active); with NCI-H226 lung, -78.4% (active); in the experiment on NCI-H322M lung, -98.4% (active); in the experiment with HOP-62 NSCLC, -82.7% (active); in the experiment with NCI-H460 lung, -84.3% (active); in the experiment with HOP-92 NSCLC it was -85.8% (active). The growth in the experiment on NCI-H522 lung was -91.2% (active); in the experiment with A549/ATCC NSCLC it was -86.8% (active); in the experiment on 786-0 renal it was -90.8% (active); with COLO 205 colon, -87.5% (active); in the experiment with DU-145 prostate, -83.5% (active); in the experiment on K-562 leukemia, -60.7% (active). For the same molecule, the growth is -86.6% (active) in the experiment with MALME-3M melanoma; -95.7% (active) with MDA-MB-231 breast; -90.3% (active) with RXF 393 renal; -56.6% (active) in the experiment on SF-268 CNS; -94.2% (active) in the experiment on SF-295 CNS; -98.2% (active) in the experiment with SF-539 CNS. Besides, the growth with UACC-257 melanoma was -88.4% (active); in the experiment on M14 melanoma it was -97.2% (active).

Consider `O=C(c1ccc(O)cc1)C1[C@H](c2ccc(Cl)cc2)[C@@H](c2ccccc2)NC12C(=O)Nc1ccc(Br)cc12` (stereo not given in full), for which the growth in the experiment with NCI-H23 lung was -58.7% (active); in the experiment with NCI-H226 lung, -54.7% (active); with NCI-H322M lung, -4.19% (active); in the experiment on HOP-62 NSCLC, -28.9% (active); in the experiment with NCI-H460 lung, -45.9% (active); in the experiment on HOP-92 NSCLC, -32.2% (active). Moreover, the growth in the experiment on NCI-H522 lung was -20.8% (active); in the experiment on A549/ATCC NSCLC it was 5.99% (active); in the experiment with 786-0 renal, -52.1% (active); with COLO 205 colon it was -86.3% (active); in the experiment with DU-145 prostate it was 13.4%; in the experiment on K-562 leukemia, -41.7% (active). For the same molecule, the growth was -49% (active) in the experiment with MALME-3M melanoma; -79.4% (active) in the experiment with MDA-MB-231 breast; -85.9% (active) in the experiment on RXF 393 renal; 3.93% (active) with SF-268 CNS; -60.8% (active) in the experiment with SF-295 CNS; -37.5% (active) in the experiment with SF-539 CNS. In addition, the growth was 65.9% in the experiment with UACC-257 melanoma and -56.8% (active) in the experiment on M14 melanoma.

As for `Cc1ccc(N=Nc2c(N)nn3c(-c4cc5cc(Br)ccc5oc4=O)ccnc23)cc1`, the growth was 21.7% in the experiment on NCI-H23 lung; -26.3% (active) with NCI-H226 lung; 83.6% in the experiment on NCI-H322M lung; 47.7% in the experiment with HOP-62 NSCLC; 34.9% in the experiment with NCI-H460 lung; 73.6% with HOP-92 NSCLC. In addition, the growth in the experiment on NCI-H522 lung was 11.7%; in the experiment on A549/ATCC NSCLC, 113%; in the experiment with 786-0 renal it was 56.8%; in the experiment with COLO 205 colon, 100%; in the experiment with DU-145 prostate, 52.8%; in the experiment with K-562 leukemia, 64.4%. The growth with MALME-3M melanoma is 82%; in the experiment on MDA-MB-231 breast, -11.1% (active); with RXF 393 renal it was -3.16% (active); in the experiment on SF-268 CNS it was 16%; with SF-295 CNS, 49%; in the experiment with SF-539 CNS, -46.5% (active). In addition, the growth is 121% in the experiment on UACC-257 melanoma and 65.1% with M14 melanoma.

For the molecule `COc1ccc(-c2cc(C(=O)Oc3ccc(C=O)cc3OC)nn2-c2ccc(S(C)(=O)=O)cc2)cc1`, the growth in the experiment on NCI-H23 lung is 96%; with NCI-H226 lung, 104%; in the experiment on NCI-H322M lung, 106%; with HOP-62 NSCLC, 104%; in the experiment with NCI-H460 lung it was 105%; in the experiment with HOP-92 NSCLC it was 110%. For the same molecule, the growth with NCI-H522 lung was 68.3%; with A549/ATCC NSCLC, 105%; in the experiment with 786-0 renal it was 113%; with COLO 205 colon, 133%; in the experiment on DU-145 prostate it was 110%; in the experiment on K-562 leukemia it was 96.1%. The growth in the experiment with MALME-3M melanoma is 105%; in the experiment with MDA-MB-231 breast, 94.3%; in the experiment on RXF 393 renal, 122%; in the experiment with SF-268 CNS it was 103%; with SF-295 CNS, 110%; in the experiment with SF-539 CNS it was 106%. In addition, the values for the growth in the experiment on UACC-257 melanoma and with M14 melanoma were 115% and 117%, respectively.
